Screens as filed in PubChem.
Most compounds without a hit are left out; they make up all but 1.1% or so of the library.
OPRM1-OPRD1 ag – agonists of OPRM1-OPRD1 heterodimerization, primary screen, cell-based, luminescence | 0.3% of 340,000 active | activation, % at 9.3 µM | Mu-type opioid receptor (Homo sapiens) + Delta-type opioid receptor (Homo sapiens), … | cells; in the data active = activation above about 18%;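 note: 0% = vehicle-treated cells and 100% = reference agonist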
HTR5A ag ctr – HTR5A agonists in luminescence cell assay, primary screen, counter-screen for OPRM1-OPRD1 heterodimer agonist project, full-deck HTS | 0.61% of 340,000 active | cell-based | activation, % at 9.3 µM | 5-hydroxytryptamine receptor 5A (Homo sapiens), P47898; in the data active = activation mostly above about 9.5%, no sharp cut-off; inactive = mostly below about 7.6%;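 note: 0% = cells with vehicle only and 100% = reference agonist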
Target sequence (P47898 whole entry, looked up): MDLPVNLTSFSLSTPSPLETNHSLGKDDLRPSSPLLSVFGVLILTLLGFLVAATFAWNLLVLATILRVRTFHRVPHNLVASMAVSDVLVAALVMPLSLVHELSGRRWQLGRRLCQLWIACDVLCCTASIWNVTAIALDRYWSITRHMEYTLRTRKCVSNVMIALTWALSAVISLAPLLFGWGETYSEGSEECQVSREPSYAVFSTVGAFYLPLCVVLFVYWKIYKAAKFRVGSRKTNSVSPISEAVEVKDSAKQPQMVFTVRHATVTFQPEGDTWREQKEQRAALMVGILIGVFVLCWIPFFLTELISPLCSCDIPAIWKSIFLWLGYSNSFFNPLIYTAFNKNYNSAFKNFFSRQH
HTR5A inv ag – HTR5A inverse agonists in luminescence cell assay, primary screen, counter-screen for OPRM1-OPRD1 heterodimer inverse agonist project, full-deck HTS. 5-hydroxytryptamine receptor 5A (Homo sapiens), P47898. HTR5A cell line, inverse agonism. inhibition, % at 9.3 µM. 0.083% of 340,000 active. AID 504634, 2011; in the data active = inhibition mostly above about 23%, no sharp cut-off; inactive = mostly below about 18%;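 note: 0% = cells with DMSO and 100% = no-cell wells with DMSO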
OPRM1-OPRD1 inv – inverse agonists of MOR-DOR heterodimerization, primary screen, cell-based, luminescence | Mu-type opioid receptor (Homo sapiens) + Delta-type opioid receptor (Homo sapiens), … | cell-based MOR-DOR heterodimer luminescence, inverse agonism | inhibition, % at 9.3 µM | 0.21% of 340,000 active; in the data active = inhibition above about 22%, passing the limit was not always enough;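 note: 0% = cells with DMSO and 100% = wells without cells with DMSO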
A1 inh – caspase 3/7 activation in MEF A1-2A-BIM cells, primary screen, A1 inhibitor project, cell-based, luminescence, HTS. caspase activation, % (no concentration beside the values). AID 2462, 2010. Caspase-Glo 3/7 luminescence, 3 h; percent of clofoctol response, vehicle zero. 0.066% of 330,000 active;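 active = over half of replicate activation scores above 10%, or exactly half above 10 with the replicate mean above 10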
* = called active by the depositor; x = no result shown.

SMILES	OPRM1-OPRD1 ag	HTR5A ag ctr	HTR5A inv ag	OPRM1-OPRD1 inv	A1 inh
CCCCn1c(SCC(=O)Nc2sc3c(c2C(N)=O)CCC3)nnc1-c1ccccc1	2	14*	-25	-13	0
CCOCCCNC(=O)c1cc(Nc2ccc(OC)cc2OC)nc2ccccc12	-1	1	-2	4	0
O=C(CCN1C(=O)S/C(=C\c2cccs2)C1=O)NC1=NCCS1	0	1	-3	-1	0
CCOC(=O)c1oc2ccccc2c1NC(=O)CN1CCN(C)CC1	-3	1	-3	15	17*
CC1CCc2sc(C(=O)OCC(=O)NC(C)C)cc2C1 (centres undefined)	-1	-1	2	6	0
Cc1ccc(-n2c(=O)c3ccc(C(=O)NCc4ccco4)cc3n(Cc3ccccc3C#N)c2=O)cc1	-7	-10	37*	35*	1
Cc1ccc(NC(=O)Cn2c(O)c(N=NS(=O)(=O)c3ccc(C)cc3)c3ccccc32)cc1	-9	5	-14	53*	0
N#Cc1ccc(Nc2nc(-c3ccc(O)cc3O)cs2)cc1C(F)(F)F	4	13*	-27	-23	-1
O=C(NCCN1CCCCC1)c1ccc(F)cc1Cl	5	-3	12	-22	-1
COc1ccc(S(=O)(=O)N/N=C\c2ccccc2F)cc1	1	6	10	-3	1
Cc1cc(C(=O)COC(=O)c2ccc(O)cc2)c(C)n1CC1COc2ccccc2O1 (centres undefined)	2	12*	-43	-12	0
COc1ccc(CNC(=O)c2cc(=O)c3cc(C)c(C)cc3o2)cc1	-2	10*	-36	9	-1
CC1CCN(C(=O)COC(=O)c2cc([N+](=O)[O-])ccc2N2CCOCC2)CC1	0	12*	-33	2	0
COc1cccc(C2C(C(N)=O)=C(C)Nc3nc(CCCO)nn32)c1 (centres undefined)	-2	0	1	9	0
CCCc1c(C(=O)Nc2ccc(C(F)(F)F)cc2)cnn1-c1ccccc1	5	0	-3	-26	0
Cn1c(=O)c2c(ncn2Cc2ccc(Cl)cc2)n(C)c1=O	-2	8.0*	-21	12	0
CCn1c(C)nc2cc(C(=O)N/N=C(\C)c3ccc(N4CCOCC4)cc3)ccc21	0	8	-19	0	2
O=C(O)c1ccc2nc(-c3ccco3)c(-c3ccco3)nc2c1	4	0	6	-19	x
Cc1cc(C(=O)COC(=O)c2ccc3c(c2)OCO3)c(C)n1CC1CCCO1 (centres undefined)	-1	2	-5	5	-6
COC(=O)c1ccc2c(c1)C(C)(C)C(/C=C/c1ccc(O)cc1)=[N+]2C	6	-7	24	-33	10*
Cc1ccc(C(=O)COC(=O)CNC(=O)Cc2ccccc2)cc1	-4	2	-19	19	0
Cc1ccc(S(=O)(=O)c2c(C)nn(C(C)(C)C)c2OC(=O)c2ccco2)cc1	-1	12*	-1	6	0
Nc1ccc(C(=O)C(=O)c2ccc(N)cc2)cc1	-2	-1	2	13	0
O=C(Cn1cnc2cc([N+](=O)[O-])ccc2c1=O)Nc1cccc(S(=O)(=O)N2CCCCC2)c1	8	4	-11	-33	x
CC(C)c1ccc(C2(C)NC(=O)N(CC(=O)NCC3COc4ccccc4O3)C2=O)cc1 (centres undefined)	1	1	-3	-3	0
SMILES	OPRM1-OPRD1 ag	HTR5A ag ctr	HTR5A inv ag	OPRM1-OPRD1 inv	A1 inh
CN(C)/C=C/c1oc2ccc(O)cc2c1[N+](=O)[O-]	-8	-11	30*	41*	0
COc1ccc(Cn2c(=S)[nH]c3cc(C(=O)NCc4cccnc4)ccc3c2=O)cc1	-2	13*	-38	12	1
O=C1Nc2ccccc2C1=Nc1cccc(Cl)c1	-11	-6	21	53*	0
CCOC(=O)c1cc(-c2ccccc2)n(CCC(=O)NC(C)CC)c1C (centres undefined)	-1	11*	30	5	0
O=C(c1ccc(Cl)c(S(=O)(=O)N2CCOCC2)c1)N1CCN(c2ccccc2F)CC1	-1	8	-26	5	1
CCc1cc2c(COC(=O)c3cc(S(=O)(=O)N4CCOCC4)ccc3F)cc(=O)oc2cc1O	-3	0	0	12	-2
Cc1ccc(Cn2ccsc2=NC(=O)CCl)cc1	59*	92*	-46	-294	1
CN(C)CCN(C(=O)/C=C/c1cccs1)c1nc2c(F)cc(F)cc2s1	13	3	-32	-85	17*
O=Nc1c(O)c2ccccc2c2ccccc12	18	12*	-10	-99	0
CC(C)(C)C(=O)NC(=S)NNC(=O)c1ccc(-c2ccccc2)cc1	-6	-23	87*	30*	0
COC(=O)c1cc(S(=O)(=O)NCC2CCN(Cc3ccc(F)cc3)CC2)cn1C	-2	1	-3	9	-1
Oc1ccccc1C=NN1CCCCCC1	2	-1	4	-9	x
Cc1ccc(NC(=O)Cn2c(O)c(N=NC(N)=O)c3ccccc32)cc1	-3	1	-4	15	0
O=C(O)CCC(=O)Nc1ccccc1C(=O)NCCc1ccccc1	-2	12*	20	9	-1
Cc1c(C)c(C)c(C(=O)CCc2cccc(NC(=O)CCC(=O)O)c2)c(C)c1C	-2	-2	6	12	11*
Cc1ccc(/C=N/NC(=O)CSc2nnc(-c3ccc(Cl)cc3)n2-c2ccccc2)o1	17	14*	-49	-90	-1
O=C(O)CNS(=O)(=O)Cc1ccccc1	-2	1	1	11	-1
CCc1ccc(C(=O)COC(=O)CNC(=O)c2ccc(Br)o2)cc1	-4	3	5	21	0
Cc1cc(C)cc(N(CCC#N)C(=O)CSC2=Nc3ccccc3C3CC=NN23)c1 (centres undefined)	2	12*	-41	-8	1
CCN(CC)CCn1c(SCC(=O)Nc2ccc3c(c2)CCC3)nc2ccccc2c1=O	-1	12*	12	4	x
COc1ccc(Cc2nc(-c3ccc(-n4cccc4)cc3)no2)cc1OC	1	11*	-32	-5	0
CC(=O)C1=C(O)C(=O)N(Cc2cccnc2)C1c1ccc(Cl)cc1Cl (centres undefined)	0	12*	-39	-1	0
